Sampled rows, rich in hits. Any-hit rate of the full collection: about 0.45%.
B2AR arrestin: beta2AR (human) beta-arrestin recruitment activity | actives 0.02% (n = 330,000) | P07550 | Potency, µM (series often up to 46.1 µM), usual class: activators | beta-arrestin recruitment to beta2AR, cell-based reporter; note: nearly all actives have a fitted effect of over 65% in size
Target sequence (P07550 whole entry, looked up): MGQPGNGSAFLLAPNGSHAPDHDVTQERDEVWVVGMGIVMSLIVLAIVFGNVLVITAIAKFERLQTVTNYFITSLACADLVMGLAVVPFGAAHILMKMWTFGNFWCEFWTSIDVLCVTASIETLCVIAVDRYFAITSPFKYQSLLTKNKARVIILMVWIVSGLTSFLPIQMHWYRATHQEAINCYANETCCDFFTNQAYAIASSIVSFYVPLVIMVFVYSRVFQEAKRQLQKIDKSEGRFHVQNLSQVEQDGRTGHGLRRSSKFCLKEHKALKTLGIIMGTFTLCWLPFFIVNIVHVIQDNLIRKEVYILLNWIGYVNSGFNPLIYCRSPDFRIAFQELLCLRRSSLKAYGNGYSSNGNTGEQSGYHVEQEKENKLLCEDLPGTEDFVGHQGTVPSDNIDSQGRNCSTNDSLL
PGK inhibitor: inhibitors of T. brucei phosphoglycerate kinase. P07378. PGK/GAPDH coupled, Kinase-Glo luminescence, 60 min. Potency, µM (series often up to 57.5 µM), actives largely listed as inhibitors. actives 0.043% (n = 380,000). AID 602233; note: nearly all actives have a fitted effect of over 60% in size
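Luminescent ATP detection (Kinase-Glo Plus) follows a 60-minute room-temperature incubation, with wells lacking PGK as controls. Buffer: 100 mM TEA (pH 7.6), 5 mM MgCl2, 0.01% Tween-20. Coupling enzyme GAPDH (100 nM final) supplies unstable 1,3-BPG in-well.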
BCR signal inh: chronic active BCR signaling inhibition | ABC-DLBCL IkBa-CBG/CBR reporter, luminescence ratio, 4 h | Potency, µM (top dose mostly 46.1 µM), most hits filed as inhibitors | actives 0.05% (n = 340,000); active = well fitted inhibition curve with a large enough effect in the signal ratio, with a control signal flat, not every such curve was filed as active; inconclusive = small, poorly fitted or top-dose-only effect, or effect the other way, or a change in a side signal; the % refers to the signal ratio
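Cell line TMD8 (human ABC DLBCL), stably expressing tet-inducible CBG68-IkBa fusion and CBR; IMDM/0.5% FBS; cpd up to 46 uM; dox induction, 4 h, 37C/5% CO2; dual luminescence; green/red ratio; MG132 control.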
Pin1 inh: human Pin1 inhibition; actives 0.009% (n = 390,000); Potency, µM (titrated, usually from 115 µM), most hits filed as inhibitors; Q13526; AID 504891; Pin1 FP peptide displacement, HiFluor488, 10 min; active = well fitted inhibition curve with a large enough effect in the polarisation, with a control signal flat, not every such curve was filed as active; inconclusive = small, poorly fitted or top-dose-only effect, or effect the other way, or a change in a side signal; inactive = no such curve, though single readings can be large or run the other way; the % refers to the polarisation
Target sequence (Q13526 whole entry, looked up): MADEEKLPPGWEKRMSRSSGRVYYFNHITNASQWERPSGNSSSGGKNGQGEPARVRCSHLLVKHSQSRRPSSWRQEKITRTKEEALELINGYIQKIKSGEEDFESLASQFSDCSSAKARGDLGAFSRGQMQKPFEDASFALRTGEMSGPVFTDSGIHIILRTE
FEN1 inhibitor: inhibitors of human flap endonuclease 1; P39748; Recombinant FEN1 flap cleavage, fluorescence, 15 min; Potency, µM (top dose mostly 114 µM), usual class: inhibitors; actives 0.35% (n = 390,000); AID 588795; note: nearly all actives have a fitted effect of over 65% in size
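Recombinant FEN1 (10 nM) was preincubated with pin-transferred compounds for 15 min at room temperature, then flap DNA substrate (50 nM final) was added. Plates were read at 0 and 15 min, and normalized concentration–response data were fitted to a four-parameter Hill equation.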
Apoferritin bind: binds horse apoferritin like a general anesthetic | Potency, µM (highest dose often 77.5 µM), most hits filed as inhibitors | AID 485281 | apoferritin/1-aminoanthracene competitive binding, fluorescence | actives 0.074% (n = 350,000) | P02791; note: nearly all actives have a fitted effect of over 20% in size
Target sequence (P02791 2-175 limits assumed): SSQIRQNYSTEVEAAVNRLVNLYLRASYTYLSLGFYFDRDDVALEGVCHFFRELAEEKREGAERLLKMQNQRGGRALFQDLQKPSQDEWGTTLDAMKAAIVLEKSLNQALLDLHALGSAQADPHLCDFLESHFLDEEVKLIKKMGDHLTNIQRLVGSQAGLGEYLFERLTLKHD
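Probe: 1-aminoanthracene (50% saturated, PBS). Protein: horse-spleen apoferritin, 10 uM. Incubation: 10 min, room temperature. Detection: 380 nm excitation, 535 nm emission. Analysis: normalized response, four-parameter Hill.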
A number is an active result; n = inactive; u = inconclusive; x = no result shown; ! = not active in a repeat. Unless noted, calls come from the whole dose curve; as a rule, active = well fitted curve in the direction sought with a large enough effect; inconclusive = small, poorly fitted or top-dose-only effect, or another doubt; inactive = no such curve, though single readings can be large; an effect the other way counts as inactive or inconclusive.

SMILES	B2AR arrestin	PGK inhibitor	BCR signal inh	Pin1 inh	FEN1 inhibitor	Apoferritin bind
CN(C)c1ccc(/C=C/c2nc3ccccc3s2)cc1	n	n	u	u	50µM!	n
NC(=O)C1CCN(c2ncc(-c3ccc(Br)cc3)s2)CC1	x	x	x	n	x	x
COc1ccc(-c2nc3ccc(Cl)cc3c(=O)n2Cc2ccccc2)cc1COc1ccc(NC(C)=O)cc1	x	x	x	n	x	x
COc1ccccc1CNC(=O)COC(=O)c1cc(-c2ccco2)nc2ccccc12	n	x	u	u	50µM	n
COc1ccc(C[C@](C)(N)C(=O)O)cc1OC	n	n	23µM	n	n	x
CC(C)(C)N1C(=O)c2ccc(C(=O)O)cc2C1=O	n	n	n	n	n	n
Cc1cc(O)c(Oc2cc(C)cc(O)c2O)c(O)c1	n	n	n	n	50µM	u
O=C1c2ccccc2C(=O)N1c1cc(=O)c2ccccc2[nH]1	x	x	x	n	x	x
Nc1ccc2c(O)cc(S(=O)(=O)O)cc2c1	x	u	x	u	8.9µM	x
CCCCSC(=O)Nc1ccccc1	n	n	n	n	n	13µM
Cn1nc(-c2ccc(C(=O)NCCO)cc2)c2ccccc2c1=O	5.6µM	n	n	n	n	n
COc1ccc(-c2nn(C)c(=O)c3ccccc23)cc1NS(C)(=O)=O	n	n	u	n	n	n
Cc1occc1C(=O)N/N=C/C=C/c1ccc(N(C)C)cc1	n	n	u	u	n	n
O=C(OCC12CC3CC(CC(C3)C1)C2)c1ccc(NCc2cc(O)ccc2O)cc1	x	n	x	n	u	x
NC(=O)C1CCN(c2nc(-c3ccc(-c4ccccc4)cc3)cs2)CC1	x	x	x	n	x	x
CCCCCC(=O)N1CC2(CC(c3cccc(NC(=O)[C@@H]4CCC(=O)N4)c3)=NO2)C[C@@H]1C(N)=O (stereo not given in full)	n	n	n	n	n	n
O=C(NN1C(=O)c2ccc3c4c(ccc(c24)C1=O)CC3)c1ccc(Br)cc1	n	n	n	n	n	n
Cc1cc2c(s1)c1cnn(Cc3cc(F)ccc3C)c(=O)c1n2C	x	x	x	n	x	x
Cc1ccc(NC(=S)NNC(C)(C)C)cc1	8.9µM	n	u	n	n	n
c1ccc(-c2nnc(-c3ccco3)o2)cc1	n	n	n	n	n	n
O=C1c2ccccc2C(=O)N1c1cccc2ccncc12	x	x	x	n	x	x
Cc1ccc(NS(=O)(=O)c2cc3c(cc2Cl)NC(=O)C3)cc1C	x	x	x	n	x	x
CC(C)(C)OC(=O)NCC(=O)NNC(=O)c1cc2ccccc2[nH]1	x	x	x	n	x	x
CCOc1ccc2nc(NC(=O)c3ccccc3)sc2c1	x	u	x	n	n	n
O=C(c1ccccc1O)N(Cc1cccs1)Cc1cccs1	x	x	x	n	x	x
SMILES	B2AR arrestin	PGK inhibitor	BCR signal inh	Pin1 inh	FEN1 inhibitor	Apoferritin bind
CC(C)(C)c1ccc(C(=O)C[n+]2ccc(Cl)c3ccc(Cl)cc32)cc1	x	x	x	x	n	x
C/C(=C\C=C(C#N)C#N)c1cc(C#N)c(N)o1	n	n	n	u	56µM	n
Cc1ccccc1C(=O)NCC(=O)OC(C(=O)Nc1cc(C(F)(F)F)ccc1Cl)c1ccccc1 (stereo not given)	x	x	x	n	x	x
CCCc1cc(F)c(S(=O)(=O)N2CCN(S(=O)(=O)c3ccc4c(c3)OCCO4)CC2)cc1F	x	x	x	n	x	x
CCOc1cc(/C=C2\C(=O)N(c3nc(-c4ccc(Br)cc4)cs3)N=C2c2ccccc2)ccc1O	n	n	n	x	50µM	u
O=C(O)c1ccccc1NS(=O)(=O)c1cccc(C(F)(F)F)c1	n	n	u	n	n	n
N#Cc1nc(Nc2cc(F)cc(F)c2)c2ncn(CCCN3CCCC3)c2n1	x	x	x	n	x	x
CCN(CC)c1ccc(Nc2cc3n(c(=O)n2)CCc2cc(OC)c(OC)cc2-3)cc1	n	n	11µM	n	n	n
O=C1c2ccccc2C(=O)N1Cc1ccncc1	x	x	x	n	x	x
C/C(N)=C(/C#N)C(=O)COC(=O)CC1CCCC1	n	n	n	n	n	u
CC1(C)C(=O)OC(C(=O)c2ccc(C(C)(C)C)cc2)C(C)(C)C1=O (stereo not given)	n	n	u	n	n	20µM
Oc1ccc(CNCc2ccccc2F)c2cccnc12	x	x	x	n	x	x
O=S(=O)(c1cc(O)ccc1O)c1cccc2c(S(=O)(=O)c3cc(O)ccc3O)cccc12	n	u	n	u	35µM	x
O=C1Nc2ccccc2/C1=N\N=C\c1ccc(O)c(O)c1	n	n	u	u	13µM	n
O=c1oc(-c2ccc(O)c(O)c2)cc2cc(O)cc(O)c12	n	n	u	u	35µM	x
COc1ccc(N(C(=O)c2ccc(OC)c(OC)c2)S(=O)(=O)c2ccc(Cl)cc2)cc1	x	n	x	u	89µM	n
Cc1ccc2nc(/C(C#N)=C/c3ccc(-c4cccc([N+](=O)[O-])c4)o3)[nH]c2c1	n	n	u	n	45µM	n
COc1cc([N+](=O)[O-])c2ncsc2c1	n	n	n	n	n	n
Cc1c(C)c2cc(Cl)c(O)c(CN(C)C)c2oc1=O	n	n	n	n	n	n
C[C@](N)(Cc1ccc(O)cc1)C(=O)O	x	x	x	x	n	n
O=C(O)c1cc(NCc2cc(O)ccc2O)ccc1O	x	x	x	u	8.9µM	n
CCOc1ccc2nc(SCC(=O)Nc3ccc(S(=O)(=O)N4CCCC4)cc3)c(C)cc2c1	n	n	n	u	40µM	n
C1=Cc2ccccc2/C1=C\c1cccc(/C=C2\C=Cc3ccccc32)c1	x	x	x	x	35µM	x
Cc1ccc(O)c(NC2=C(Cl)C(=O)N(Cc3ccccc3)C2=O)c1	n	n	u	n	n	22µM
Cn1nnnc1Sc1ncnc2scc(-c3cccc(C#N)c3)c12	x	x	x	n	x	x
SMILES	B2AR arrestin	PGK inhibitor	BCR signal inh	Pin1 inh	FEN1 inhibitor	Apoferritin bind
COc1cccc(C2c3c(ncn(-c4ccccc4C)c3=N)Oc3ccc4ccccc4c32)c1 (stereo not given)	x	x	x	n	x	x
CCCCCC1CCC(c2n[nH]c(=S)n2C)CC1 (stereo not given)	4µM	n	u	n	n	n
Cn1cc(/C=N/n2cnc3scc(-c4ccc(Cl)cc4)c3c2=O)c2ccccc21	n	n	3.5µM	n	n	n
CCCCCCC[n+]1c(/C=C/c2ccc(N(C)C)cc2)sc2ccccc21	x	x	x	x	35µM	x
COc1ccccc1N1CCN(c2ccnc3cc(Cl)ccc23)CC1	n	n	20µM	n	n	n
C[n+]1ccc(/C=C/c2ccc(C=S)cc2)c2ccccc21	x	x	x	x	50µM	x
O=c1c2[nH]c3cc(Br)sc3c2cnn1Cc1ccccc1F	x	x	x	n	x	x
C=C(C)C(=O)Oc1ccc(N=Nc2ccc(C)cc2)ccc1=O	x	2.8µM	x	x	u	x
CC(=O)c1ccc(-c2ccc(/C=C(/Sc3n[nH]c(C)n3)C(=O)O)o2)cc1	n	n	n	u	50µM	n
Cc1ncnc2nc[nH]c12	x	x	x	x	n	x
CCOc1ccccc1-c1c2cc(O)c(=O)cc-2oc2cc(O)c(O)cc12	n	u	u	u	20µM	n
Cc1ccc(NS(=O)(=O)c2ccc3c(c2)CC(=O)N3C)cc1C	x	x	x	n	x	x
CC(C)(C)NC(=S)NNC(=O)c1cccc(Br)c1	6.3µM	n	u	n	n	n

Bioassay records deposited in PubChem BioAssay by National Center for Advancing Translational Sciences (NCATS).
